Reference: PubChem BioAssay (Tox21)
A number with no mark means an inactive call. Results filed as inconclusive are left out. Activity calls are given as the source filed them. Unless noted, calls follow the shape of the dose curve; as a rule, active = well fitted curve in the direction sought with a large enough effect in the repeat runs; inconclusive = weak or mixed curves; inactive = no such curve, though single readings can be large; an effect the other way counts as inactive or inconclusive.

System: not listed separately
Experiment: qHTS assay to identify small molecule antagonists of the androgen receptor (AR) signaling pathway - cell viability counter screen (AID 743033; also: nearly all actives have a fitted effect of over 45% in size)
Details: AR-bla HEK293 viability, CellTiter-Glo luminescence, 16 h; series mostly up to 58.5 µM; activity change, negative = cytotoxicity: at the top concentration
% is scaled to controls: 0 for no effect and ±100 for the full control effect.

| SMILES | activity change, negative = cytotoxicity |
| --- | --- |
| CO[C@@]1(NC(=O)CSCC#N)C(=O)N2C(C(=O)O)=C(CSc3nnnn3C)CS[C@@H]21 | 2.26% |
| Nc1ccc(Oc2ccc(N)c(N)c2)cc1 | -0.0222% |
| CCOc1ccc(NS(=O)(=O)c2ccc(N)cc2)nn1 | -18.4% |
| C=CCCC=C | 0.428% [at 78.9 µM] |
| Nc1cccc(S(=O)(=O)O)c1 | 3.58% |
| CC(CNC1CCCCC1)OC(=O)c1ccccc1 (centres undefined) | -29.4% [at 27 µM] |
| C1CCOC1 | -2.1% [at 78.9 µM] |
| CCCCC1CCC(=O)O1 (centres undefined) | 7.06% |
| CCCN(CCC)C(=O)C(CCC(=O)O)NC(=O)c1ccccc1 (centres undefined) | 0.53% |
| CCN(CC)CCOc1ccc(Cc2ccccc2)cc1 | -4.85% |
| COc1ccc2nc(NC(=O)Nc3ccccc3)sc2c1 | -17.7% |
| O=C(O)C(=O)Cc1c[nH]c2ccccc12 | -16% |
| O=C(CC(=O)C(F)(F)F)c1ccccc1 | -6.39% [at 78.9 µM] |
| CCCCOc1cc(C(=O)NCCN(CC)CC)c2ccccc2n1 | -5.68% [at 27 µM] |
| CCC/C=C/CO | -4.58% |
| COC(=O)C(C)O (centres undefined) | 4.48% [at 78.9 µM] |

| SMILES | activity change, negative = cytotoxicity |
| --- | --- |
| CCc1nnc(NS(=O)(=O)c2ccc(N)cc2)s1 | 6.3% |
| N#Cc1ccc(C(c2ccc(C#N)cc2)n2cncn2)cc1 | -8.14% |
| Cc1cc(S(=O)(=O)O)c(N)cc1Cl | 0.225% [at 78.9 µM] |
| O=C(O)c1cccc(Cl)c1Cl | 1.13% |
| Cc1c(C(=O)NCCO)[n+](=O)c2ccccc2n1[O-] | -9.74% |
| CC(C)(C)c1cccc(O)c1 | -8.88% |
| Cc1ccc(C=O)s1 | 3.22% |
| CC1(C)O[C@@H]2C[C@H]3[C@@H]4CCC5=CC(=O)CC[C@]5(C)[C@@]4(F)[C@@H](O)C[C@]3(C)[C@]2(C(=O)CCl)O1 | 0.313% [at 27 µM] |
| COc1nc(C)nc(NC(=O)NS(=O)(=O)c2ccccc2OCCCl)n1 | -0.853% |
| CN1CCN(c2c(F)cc3c(=O)c(C(=O)O)cn4c3c2SCC4)CC1 | -19.8% |
| CCCCc1ccc2nc(NC(=O)OC)[nH]c2c1 | 2.49% [at 27 µM] |
| CCNCCO | -5.75% |
| CN(C)CCOc1ccccc1Cc1ccccc1 | 1.06% |
| Cc1cc2nc(N)sc2cc1C | -10.3% [at 78.9 µM] |
| CN1CCN(c2c(F)cc3c(=O)c(C(=O)O)cn(CCF)c3c2F)CC1 | 2.02% |

Target: Androgen receptor (Homo sapiens) (UniProt P10275)
Sequence (P10275 whole entry, looked up): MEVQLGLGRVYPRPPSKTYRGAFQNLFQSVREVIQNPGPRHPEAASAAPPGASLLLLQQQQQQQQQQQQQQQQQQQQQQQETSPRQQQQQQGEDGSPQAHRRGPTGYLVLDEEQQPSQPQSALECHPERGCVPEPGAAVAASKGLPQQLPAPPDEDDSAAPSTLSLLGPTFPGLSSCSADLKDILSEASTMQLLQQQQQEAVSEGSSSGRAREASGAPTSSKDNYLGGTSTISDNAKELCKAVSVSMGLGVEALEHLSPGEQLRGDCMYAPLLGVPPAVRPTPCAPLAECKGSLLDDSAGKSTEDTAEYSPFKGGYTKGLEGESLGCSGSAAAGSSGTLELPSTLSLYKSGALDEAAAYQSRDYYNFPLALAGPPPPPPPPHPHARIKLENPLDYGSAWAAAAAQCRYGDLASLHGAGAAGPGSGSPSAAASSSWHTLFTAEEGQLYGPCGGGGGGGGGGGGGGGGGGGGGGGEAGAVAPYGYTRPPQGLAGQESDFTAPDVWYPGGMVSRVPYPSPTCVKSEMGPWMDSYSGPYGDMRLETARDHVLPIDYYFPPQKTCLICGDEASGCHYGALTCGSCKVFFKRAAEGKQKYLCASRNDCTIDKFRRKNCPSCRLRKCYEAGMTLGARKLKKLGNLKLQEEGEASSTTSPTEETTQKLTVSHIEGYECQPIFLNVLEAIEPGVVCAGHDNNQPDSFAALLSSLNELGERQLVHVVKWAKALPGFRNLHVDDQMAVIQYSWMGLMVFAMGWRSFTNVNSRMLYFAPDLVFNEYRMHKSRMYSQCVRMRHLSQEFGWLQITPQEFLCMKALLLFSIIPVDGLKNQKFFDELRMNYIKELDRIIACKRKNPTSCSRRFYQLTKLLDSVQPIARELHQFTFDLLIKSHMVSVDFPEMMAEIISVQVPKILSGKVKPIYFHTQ
Experiment: qHTS assay to identify small molecule antagonists of the androgen receptor (AR) signaling pathway (AID 743035; active = well fitted inhibition curve with a large enough effect in the signal ratio in the repeat runs, not every such curve was filed as active; the % refers to the signal ratio)
Details: HEK293 AR-UAS-bla, R1881-stimulated, beta-lactamase FRET, 16 h; series mostly up to 58.5 µM; activity change, negative = inhibition: at the top concentration
Procedure, shortened: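 Using qHTS, AR-UAS-bla GripTite HEK293 cells received compound, then R1881, and were cultured 16 h at 37C/5% CO2 before a 2 h room-temperature LiveBLAzer B/G FRET substrate step and fluorescence measurement.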

| SMILES | activity change, negative = inhibition |
| --- | --- |
| Nc1cccc(S(=O)(=O)O)c1 | -0.305% |
| Cc1ncc(CO)c(CN)c1O | -2.02% |
| COC(=O)C(C)O (centres undefined) | 3% [at 78.9 µM] |
| N#Cc1ccc(C(c2ccc(C#N)cc2)n2cncn2)cc1 | -23.4% |
| Cc1cc(S(=O)(=O)O)c(N)cc1Cl | 2.14% [at 78.9 µM] |
| Cc1c(C(=O)NCCO)[n+](=O)c2ccccc2n1[O-] | -4.27% |
| CC(C)(C)c1cccc(O)c1 | -4.32% |

Target: Androgen receptor (Homo sapiens) (UniProt P10275)
Experiment: qHTS assay to identify small molecule agonists of the androgen receptor (AR) signaling pathway (AID 743036; active = well fitted activation curve with a large enough effect in the signal ratio in the repeat runs, with a control signal flat, not every such curve was filed as active; the % refers to the signal ratio)
Details: HEK293 AR-UAS-bla GripTite, beta-lactamase FRET ratio, 16 h; series mostly up to 62.4 µM; activation: at the top concentration
Procedure, shortened: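 Quantitative HTS of the Tox21 10K library in HEK293 cells bearing a stably integrated UAS-controlled beta-lactamase reporter. Compound exposure lasted 16 h at 37C. Reporter activity was detected by FRET substrate fluorescence after 2 h at room temperature.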

| SMILES | activation | outcome |
| --- | --- | --- |
| Nc1cccc(S(=O)(=O)O)c1 | 8.72% |  |
| Cc1ncc(CO)c(CN)c1O | 0.231% |  |
| COC(=O)C(C)O (centres undefined) | 5.36% [at 79.1 µM] |  |
| N#Cc1ccc(C(c2ccc(C#N)cc2)n2cncn2)cc1 |  | inactive |
| Cc1cc(S(=O)(=O)O)c(N)cc1Cl | -0.0401% [at 79.1 µM] |  |
| Cc1c(C(=O)NCCO)[n+](=O)c2ccccc2n1[O-] | -8.87% |  |
| CC(C)(C)c1cccc(O)c1 | -4.92% |  |

Target: Androgen receptor (Homo sapiens) (UniProt P10275)
Experiment: qHTS assay to identify small molecule agonists of the androgen receptor (AR) signaling pathway using the MDA cell line (AID 743040; also: nearly all actives have a fitted effect of over 20% in size; also: potency is read from the fitted curve at half-maximal effect)
Details: MDA-kb2 AR-luc cells, MMTV luciferase, 16 h; series mostly up to 70.3 µM; activity change: at the top concentration
Procedure, shortened: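 Human breast carcinoma MDA-kb2 reporter cells (MMTV-luc, AR/GR elements) were treated for 16 h at 37C in 0% CO2 following a 5 h settling period. Signal was quantified by ONE-Glo luminescence.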

| SMILES | activity change | Potency |
| --- | --- | --- |
| Nc1cccc(S(=O)(=O)O)c1 | 0.954% |  |
| Cc1ncc(CO)c(CN)c1O | 0.774% |  |
| COC(=O)C(C)O (centres undefined) | -3.01% [at 95 µM, hits give high values] |  |
| N#Cc1ccc(C(c2ccc(C#N)cc2)n2cncn2)cc1 |  | inactive |
| Cc1cc(S(=O)(=O)O)c(N)cc1Cl | -2.03% [at 95 µM, hits give high values] |  |
| Cc1c(C(=O)NCCO)[n+](=O)c2ccccc2n1[O-] | 0.0486% |  |
| CC(C)(C)c1cccc(O)c1 | -0.0038% |  |
| CCCCc1ccc2nc(NC(=O)OC)[nH]c2c1 |  | 5.07 µM (active) |
| Cc1cc2nc(N)sc2cc1C | 15.3% [at 95 µM, hits give high values] |  |

System: not listed separately
Experiment: qHTS assay to identify small molecule antagonists of the androgen receptor (AR) signaling pathway using the MDA cell line - cell viability counter screen (AID 743041; also: nearly all actives have a fitted effect of over 45% in size)
Details: MDA-kb2 viability, CellTiter-Fluor, 16 h, cells co-treated with R1881 androgen agonist; series mostly up to 70.3 µM; viability change, negative = cytotoxic: at the top concentration
Procedure, shortened: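 Same-well cytotoxicity was assessed by CellTiter-Fluor in MDA-kb2 AR-luc cells after 16 h of compound treatment under R1881 agonism.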

| SMILES | viability change, negative = cytotoxic | Potency |
| --- | --- | --- |
| CO[C@@]1(NC(=O)CSCC#N)C(=O)N2C(C(=O)O)=C(CSc3nnnn3C)CS[C@@H]21 | 1.39% |  |
| CCOc1ccc(NS(=O)(=O)c2ccc(N)cc2)nn1 | 4.16% |  |
| C=CCCC=C | -12.6% [at 95 µM] |  |
| Nc1cccc(S(=O)(=O)O)c1 | 4.81% |  |
| CC(CNC1CCCCC1)OC(=O)c1ccccc1 (centres undefined) | 5.91% [at 32.5 µM] |  |
| C1CCOC1 | 11.8% [at 95 µM] |  |
| CCCCC1CCC(=O)O1 (centres undefined) | 2.07% |  |
| CCCN(CCC)C(=O)C(CCC(=O)O)NC(=O)c1ccccc1 (centres undefined) | -4.09% |  |
| CCCCCCCCCCCCCCCCOP(=O)([O-])OCC[N+](C)(C)C | 7.28% |  |
| COc1ccc2nc(NC(=O)Nc3ccccc3)sc2c1 | 5.99% |  |
| O=C(O)C(=O)Cc1c[nH]c2ccccc12 | -0.93% |  |
| CCCCOc1cc(C(=O)NCCN(CC)CC)c2ccccc2n1 | 7.77% [at 32.5 µM] |  |
| Cc1ncc(CO)c(CN)c1O | 3.42% |  |
| COC(=O)C(C)O (centres undefined) | 8.79% [at 95 µM] |  |
| CCc1nnc(NS(=O)(=O)c2ccc(N)cc2)s1 | 4.11% |  |
| N#Cc1ccc(C(c2ccc(C#N)cc2)n2cncn2)cc1 |  | inactive |
| O=C(O)[C@@H](O)[C@H](O)[C@H](O)[C@@H](O)C(=O)O | -0.971% |  |
| Cc1cc(S(=O)(=O)O)c(N)cc1Cl | 2.47% [at 95 µM] |  |
| O=C(O)c1cccc(Cl)c1Cl | -2.27% |  |
| Cc1c(C(=O)NCCO)[n+](=O)c2ccccc2n1[O-] | 0.219% |  |
| CC(C)(C)c1cccc(O)c1 | -5.8% |  |
| Cc1ccc(C=O)s1 | 24.9% |  |
| CC1(C)O[C@@H]2C[C@H]3[C@@H]4CCC5=CC(=O)CC[C@]5(C)[C@@]4(F)[C@@H](O)C[C@]3(C)[C@]2(C(=O)CCl)O1 | -1.2% [at 32.5 µM] |  |
| COc1nc(C)nc(NC(=O)NS(=O)(=O)c2ccccc2OCCCl)n1 | 7.3% |  |
| CN1CCN(c2c(F)cc3c(=O)c(C(=O)O)cn4c3c2SCC4)CC1 | -1.22% |  |
| CCCCc1ccc2nc(NC(=O)OC)[nH]c2c1 | -16.7% [at 32.5 µM] |  |
| CCNCCO | 5.69% |  |
| CN(C)CCOc1ccccc1Cc1ccccc1 | -0.806% |  |
| Cc1cc2nc(N)sc2cc1C | -1.57% [at 95 µM] |  |
| CN1CCN(c2c(F)cc3c(=O)c(C(=O)O)cn(CCF)c3c2F)CC1 | 1.88% |  |
